# In PubChem BioAssay:
# Active and inactive are the calls of the source. Unless noted, how the calls were made is not given here.
# What was measured:
# [1] = test system: Wnt5a (protein binding on small-molecule microarray); experiment: small molecules binding Wnt5a protein – biophysical, small-molecule microarray, 635/667 nm fluorescence, primary screen (AID 1142); details: 635 nm fluorescence, higher = more signal;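 further: fluorescence read at 667 nm with signal to noise per printed feature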
# [2] = ATP-based viability of Huh7 replicon cells – cell-based, CellTiter-Glo luminescence, basal, 48 h, cytotoxicity control for HCV replication inhibitor project, primary screen (AID 1143); details: higher = more signal, called active from +8 up or from −8 down;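 further: Huh7 hepatoma cells carrying a hepatitis C replication reporter with no stimulus; test concentration not given here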
# [3] = Pseudomonas biofilm growth suppression – PAO1 strain, BacTiter-Glo luminescence, LB-PBS, primary screen (AID 1144); details: P. aeruginosa PAO1 biofilm, 12 h, higher = more signal
# [4] = basal CRE-LacZ reporter activity in PC12 – cell-based, unstimulated, primary screen (AID 1145); details: no forskolin, luminescence, 4.5 h, higher = more signal, called active from +8 up or from −8 down
# [5] = forskolin-driven CRE-LacZ activity in PC12 – cell-based, CRE-LacZ reporter, forskolin-stimulated, primary screen (AID 1146); details: luminescence, 4.5 h, higher = more signal, called active from +8 up or from −8 down;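 further: PC12 cells with 6xCRE LacZ reporter stimulated by forskolin 10 µM; beta-galactosidase reporter signal reflecting CREB driven transcription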
# [6] = molecular target: Streptavidin (Streptomyces avidinii) (UniProt P22629); experiment: compounds binding control protein streptavidin – biophysical, small-molecule microarray, 635/667 nm fluorescence, artefact control for SMM compound annotation, primary screen (AID 1147); details: higher = more signal;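 further: signal reflects streptavidin binding to arrayed compounds as a control protein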
# [7] = probe aInhba binding on compound microarray – biochemical, small-molecule microarray, 635/667 nm fluorescence, primary screen (AID 1148); details: higher = more signal;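 further: score merges 667nm spot fluorescence with signal-to-noise for antibody binding to printed compounds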
# [8] = molecular target: Torsin-1A (Homo sapiens) (UniProt O14656); experiment: TOR1A wild-type binding on microarray – cell lysate, small-molecule microarray, lysate, 635/667 nm, primary screen (AID 1149); details: COS7 hTOR1A-WT lysate, 635 nm fluorescence, higher = more signal
# [9] = molecular target: Torsin-1A (Homo sapiens) (UniProt O14656); experiment: torsin A mutant lysate binding on microarrays – cell lysate, small-molecule microarray, COS7 lysate, 635/667 nm fluorescence, primary screen (AID 1150); details: COS7 hTOR1A mutant lysate, 635 nm fluorescence, higher = more signal;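 further: score pools 667 nm emission and signal to noise measuring lysate protein binding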
# [10] = test system: Sonic hedgehog protein (Shh); experiment: Sonic hedgehog microarray binding compounds – biochemical, small-molecule microarray, 635/667 nm fluorescence, primary screen (AID 1151); details: 635 nm fluorescence, higher = more signal;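 further: Shh protein binding to compounds spotted on small-molecule microarray slides; score combines spot fluorescence intensity with signal-to-noise across triplicate slides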
# [11] = optical density shifts of acrAB sulA E. coli – strain DRC41, OD650, 48 h, E. coli filamentation inducer project, primary screen (AID 1152); details: higher = more signal, called active from +8 up or from −8 down;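 further: E. coli MC1000 strain DRC41 lacking acrAB efflux pump and sulA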
# [12] = probe aLefty1 binding on compound microarray – biochemical, small-molecule microarray, 635/667 nm fluorescence, primary screen (AID 1153); details: higher = more signal;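 further: score merges spot fluorescence with signal-to-noise ratio from the scanned slide images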
# [13] = plasmodial surface anion channel blockers, osmotic lysis – cell-based, P. falciparum Indochina, OD700, 1 h, primary screen (AID 1154); details: P. falciparum Indochina infected RBC osmotic lysis, higher = more signal, called active from +8 up or from −8 down
# [14] = plasmodial surface anion channel blockers, osmotic lysis – cell-based, P. falciparum Indochina, OD700, 2 h, primary screen (AID 1155);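 further: lysis reports solute entry through the parasite surface anion channel PSAC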; details: P. falciparum Indochina infected erythrocytes, higher = more signal, called active from +8 up or from −8 down
# [15] = changes in parasitized red cell lysis, either direction – P. falciparum Indochina, OD700, 3 h, PSAC antagonist project, primary screen (AID 1156); details: P. falciparum-infected erythrocytes, osmotic lysis, higher = more signal, called active from +8 up or from −8 down
# [16] = plasmodial surface anion channel blockers, osmotic lysis – cell-based, P. falciparum Indochina, OD700, 18 h, primary screen (AID 1157); details: P. falciparum Indochina infected erythrocytes, osmotic lysis OD700, 18 h; higher = more signal, called active from +8 up or from −8 down
# [17] = S6 kinase pathway phospho-S6 level changes – cell-based, A549, cytoblot, luminescence, serum-stimulated, primary screen (AID 1158); details: 5 h, higher = more signal;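 further: serum-stimulated A549 lung adenocarcinoma cells; signal is phosphorylated S6 detected by cytoblot immunostaining with HRP secondary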
# [18] = molecular target: NADPH oxidase 2 (Homo sapiens) (UniProt P04839); experiment: compounds shifting NOX2 Amplex Red fluorescence – cell-based, HEK293-NOX2, PMA-stimulated, NOX inhibitor project, primary screen (AID 1159); details: 45 min, higher = more signal, called active from +8 up or from −8 down; further: test concentration not given here
# [19] = molecular target: NADPH oxidase 4 (Homo sapiens) (UniProt Q9NPH5); experiment: compounds shifting NOX4 Amplex Red fluorescence – cell-based, HEK293-NOX4, tetracycline-induced, NOX inhibitor project, primary screen (AID 1160); details: HEK293-NOX4, Amplex Red H2O2 fluorescence, 45 min; higher = more signal, called active from +8 up or from −8 down
# [20] = molecular target: NADPH oxidase 5 (Homo sapiens) (UniProt Q96PH1); experiment: compounds shifting NOX5 Amplex Red fluorescence – cell-based, HEK293-NOX5, NOX inhibitor project, primary screen (AID 1161); details: HEK293-NOX5, ionomycin, 45 min, higher = more signal
# Sequence of NADPH oxidase 5 (Homo sapiens) (Q96PH1 whole entry, looked up): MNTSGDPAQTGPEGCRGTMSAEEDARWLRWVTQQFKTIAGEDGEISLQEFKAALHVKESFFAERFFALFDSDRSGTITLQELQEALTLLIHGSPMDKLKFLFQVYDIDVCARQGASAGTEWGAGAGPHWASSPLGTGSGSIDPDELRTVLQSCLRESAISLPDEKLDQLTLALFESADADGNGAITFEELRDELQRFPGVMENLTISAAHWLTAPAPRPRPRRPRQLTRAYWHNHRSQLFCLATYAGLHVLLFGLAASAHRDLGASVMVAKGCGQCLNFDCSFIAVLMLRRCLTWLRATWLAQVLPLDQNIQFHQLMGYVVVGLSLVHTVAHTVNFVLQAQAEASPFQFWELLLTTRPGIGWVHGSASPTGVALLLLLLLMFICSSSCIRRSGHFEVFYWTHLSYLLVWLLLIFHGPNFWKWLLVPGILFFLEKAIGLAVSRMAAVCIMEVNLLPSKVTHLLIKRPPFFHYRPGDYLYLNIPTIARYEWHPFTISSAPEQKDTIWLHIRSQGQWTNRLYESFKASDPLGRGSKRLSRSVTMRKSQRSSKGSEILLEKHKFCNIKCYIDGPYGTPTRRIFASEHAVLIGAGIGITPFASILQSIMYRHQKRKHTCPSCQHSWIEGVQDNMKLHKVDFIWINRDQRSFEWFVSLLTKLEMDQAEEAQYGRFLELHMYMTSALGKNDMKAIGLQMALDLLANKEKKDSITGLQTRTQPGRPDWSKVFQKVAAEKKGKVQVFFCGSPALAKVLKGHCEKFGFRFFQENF
# Sequence of Streptavidin (Streptomyces avidinii) (P22629 whole entry, looked up): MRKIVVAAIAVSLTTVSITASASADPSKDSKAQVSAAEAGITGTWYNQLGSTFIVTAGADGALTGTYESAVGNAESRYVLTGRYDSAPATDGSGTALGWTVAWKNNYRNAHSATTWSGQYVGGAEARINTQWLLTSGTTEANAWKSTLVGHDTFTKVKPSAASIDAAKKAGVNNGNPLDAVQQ
# Sequence of Torsin-1A (Homo sapiens) (O14656 whole entry, looked up): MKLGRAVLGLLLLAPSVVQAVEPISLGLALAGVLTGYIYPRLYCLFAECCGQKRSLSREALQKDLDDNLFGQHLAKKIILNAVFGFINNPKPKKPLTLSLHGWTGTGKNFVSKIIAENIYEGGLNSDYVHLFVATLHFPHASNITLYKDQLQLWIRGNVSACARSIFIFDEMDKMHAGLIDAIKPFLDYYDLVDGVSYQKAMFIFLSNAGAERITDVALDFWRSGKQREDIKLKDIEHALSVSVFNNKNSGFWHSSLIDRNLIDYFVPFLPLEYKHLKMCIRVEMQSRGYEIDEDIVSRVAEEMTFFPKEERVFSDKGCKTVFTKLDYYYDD
# Sequence of NADPH oxidase 2 (Homo sapiens) (P04839 whole entry, looked up): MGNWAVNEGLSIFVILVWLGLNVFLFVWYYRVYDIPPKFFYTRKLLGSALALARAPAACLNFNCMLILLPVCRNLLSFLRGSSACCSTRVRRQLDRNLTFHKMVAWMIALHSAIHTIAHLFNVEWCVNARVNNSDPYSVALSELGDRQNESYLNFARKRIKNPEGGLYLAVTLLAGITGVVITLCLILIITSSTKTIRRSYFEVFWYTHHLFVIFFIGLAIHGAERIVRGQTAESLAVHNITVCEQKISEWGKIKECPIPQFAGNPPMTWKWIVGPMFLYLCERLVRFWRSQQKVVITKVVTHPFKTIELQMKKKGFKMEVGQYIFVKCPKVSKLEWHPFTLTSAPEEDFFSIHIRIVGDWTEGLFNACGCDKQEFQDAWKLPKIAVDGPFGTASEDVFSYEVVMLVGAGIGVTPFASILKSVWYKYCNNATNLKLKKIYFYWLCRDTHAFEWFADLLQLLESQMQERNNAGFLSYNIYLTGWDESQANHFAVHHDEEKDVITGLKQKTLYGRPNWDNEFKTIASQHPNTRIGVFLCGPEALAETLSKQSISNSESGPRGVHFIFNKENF
# Sequence of NADPH oxidase 4 (Homo sapiens) (Q9NPH5 whole entry, looked up): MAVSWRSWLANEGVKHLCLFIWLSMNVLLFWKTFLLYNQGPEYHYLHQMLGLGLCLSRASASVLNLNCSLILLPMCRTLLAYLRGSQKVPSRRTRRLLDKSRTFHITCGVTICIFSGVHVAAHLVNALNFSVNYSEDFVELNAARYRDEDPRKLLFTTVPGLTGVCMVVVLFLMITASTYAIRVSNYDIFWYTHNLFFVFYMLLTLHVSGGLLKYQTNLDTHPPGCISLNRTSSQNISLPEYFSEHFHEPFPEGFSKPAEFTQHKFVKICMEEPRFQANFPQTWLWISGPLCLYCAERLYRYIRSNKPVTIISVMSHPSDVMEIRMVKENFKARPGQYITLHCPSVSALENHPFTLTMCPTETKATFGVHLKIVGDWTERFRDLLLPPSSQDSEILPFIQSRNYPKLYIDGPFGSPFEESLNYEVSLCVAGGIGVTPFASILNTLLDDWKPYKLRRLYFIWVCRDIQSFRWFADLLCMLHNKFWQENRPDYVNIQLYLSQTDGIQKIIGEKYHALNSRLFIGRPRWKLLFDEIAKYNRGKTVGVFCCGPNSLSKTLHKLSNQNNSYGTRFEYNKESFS
SMILES,composite z-score [1],z-score [2],z-score [3],z-score [4],z-score [5],composite z-score [6],composite z-score [7],composite z-score [8],composite z-score [9],composite z-score [10],z-score [11],composite z-score [12],z-score [13],z-score [14],z-score [15],z-score [16],z-score [17],z-score [18],z-score [19],z-score [20]
C=CCOC(=O)[C@H]1[C@@H]2C(=O)O[C@@H](c3ccccc3)[C@@H](c3ccccc3)N2[C@@H](c2ccc(OCCOC(=O)[C@H]3C[C@H]4C(=O)N[C@@H](CC(C)C)C(=O)N4[C@H]3c3cccc(OCCO)c3)cc2)[C@]12C(=O)Nc1ccc(I)cc12,0.725,0.0478 (inactive),0.568 (inactive),0.411 (inactive),-0.368 (inactive),0.205,-0.154,0.644,0.908,1.73,-0.811 (inactive),-0.33,2.5 (inactive),1.3 (inactive),0.844 (inactive),0.963 (inactive),0.547,1.35 (inactive),1.6 (inactive),1.14
COc1ccc([Si](C)(C)[C@@H]2[C@@H](CC(=O)N(CCO)Cc3ccccc3)O[C@]3(C(=O)N(c4ccccc4)c4ccccc43)[C@H]2C)cc1,0.272,-7.08 (inactive),-0.334 (inactive),7.53 (inactive),-2.26 (inactive),0.675,-0.125,0.555,0.3,1.17,1.3 (inactive),0.201,9.05 (active),1.2 (inactive),-1.43 (inactive),0.303 (inactive),1.73,-0.0719 (inactive),0.574 (inactive),-1.55
COC(=O)c1cn(C[C@@H](Cc2ccccc2)NC(=O)N[C@H](CO)CCc2oc(C(C)=O)c(C(=O)OC)c2C(=O)OC)nn1,0.173,-0.102 (inactive),0.201 (inactive),1.5 (inactive),-0.981 (inactive),0.304,0.108,0.658,0.268,1.93,0.555 (inactive),0.238,14.3 (active),2.29 (inactive),1.08 (inactive),0.872 (inactive),0.419,0.744 (inactive),1.01 (inactive),1.84
O=C1O[C@H](c2ccccc2)[C@H](c2ccccc2)N2[C@H]1[C@@H](C(=O)O)[C@]1(C(=O)Nc3ccc(C#CC4=CCCCC4)cc31)[C@H]2c1ccc(O)cc1,0.423,-0.53 (inactive),0.608 (inactive),1.72 (inactive),0.945 (inactive),-0.0343,-0.157,-0.107,0.298,1.22,-1.14 (inactive),-0.242,-2.37 (inactive),-0.921 (inactive),-10.4 (active),-0.451 (inactive),-0.497,1.62 (inactive),-3.15 (inactive),-0.32
CC(c1ccccc1)C(O)C1C=CC2C(=O)N(c3ccccc3)C(=O)C2N1Nc1ccc([N+](=O)[O-])cc1 (stereo not given),0.523,-0.664 (inactive),-1.53 (inactive),-0.48 (inactive),0.624 (inactive),0.656,0.118,0.971,0.29,0.513,0.179 (inactive),0.175,20.8 (active),5.25 (inactive),0.283 (inactive),1.61 (inactive),-0.438,-0.7 (inactive),-1.18 (inactive),-1.38
COCCCNC(=O)[C@@]1(Cc2ccccc2CN=[N+]=[N-])N=C(c2ccc(OCCCO)cc2)O[C@H]1c1ccccc1,0.919,-4.74 (inactive),-0.688 (inactive),0.391 (inactive),0.145 (inactive),0.284,0.0872,0.821,1.26,-0.715,-0.314 (inactive),0.197,17.1 (active),2.76 (inactive),0.697 (inactive),1.16 (inactive),0.146,-1.79 (inactive),-0.298 (inactive),-1.54
CC(CO)N1C(=O)[C@@H]2[C@H]3C(=O)OCC=C[C@H]3OC23C=CCN(CCN2CCOCC2)C(=O)[C@@H]13 (stereo not given in full),0.0471,-0.62 (inactive),1.3 (inactive),0.463 (inactive),0.0027 (inactive),-0.418,-0.314,-0.829,-0.475,1.65,-1.06 (inactive),-0.482,0.158 (inactive),-0.358 (inactive),-0.0103 (inactive),-0.255 (inactive),-0.471,0.381 (inactive),0.194 (inactive),1.2
CC(C)C[C@@H]1NC(=O)[C@@H]2C[C@H](C(=O)NCCCCN(C)C)[C@H](c3cccc(OCCO)c3)N2C1=O,-0.179,-0.193 (inactive),-1.25 (inactive),-0.817 (inactive),0.645 (inactive),-0.911,0.0108,0.352,0.718,1.24,0.471 (inactive),0.0945,4.21 (inactive),0.239 (inactive),0.931 (inactive),0.128 (inactive),0.422,1.46 (inactive),1.13 (inactive),0.903
